Cycloheximide cs – counter-screen hit for Shiga toxin inhibitors, cycloheximide; max response, %; AID 2314; cell reporter, cycloheximide protein synthesis inhibition counterscreen; hit rate 12% among 300,000; in the data active = max response mostly above about 13%, no sharp cut-off; inactive = mostly below about 14%; also: read at 38.3 µM for the half of the compounds with a filed dose; 0% is about no effect
Pf growth 48h – P. falciparum growth inhibition at 48 hours (one generation); hit rate 5.9% among 310,000; Potency, µM (series often up to 28.7 µM), without a hit: at the highest dose activity change, negative = inhibition, hits mostly inhibitors; P. falciparum luciferase growth in erythrocytes, 48 h; also: potency is read from the fitted curve at half-maximal effect; % is scaled to controls: 0 for no effect and ±100 for the full control effect
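Luciferase-expressing P. falciparum in infected erythrocytes (2% hematocrit, 0.1% parasitemia final) in RPMI 1640/0.5% Albumax were exposed to compound for 48 hours at 37 C, 5% CO2; growth read as luminescence.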
Shiga inhibitor – inhibitors of Shiga toxin in Vero cells | Vero cells, Shiga toxin protein synthesis inhibition reporter | inhibition, % at 38.7 µM | hit rate 9.2% among 290,000; in the data active = inhibition mostly above about 28%, no sharp cut-off; inactive = mostly below about 43%; also: 0% is about no effect
Pf growth 96h – P. falciparum growth inhibition at 96 hour, primary screen for plastid delayed-death inhibitors. P. falciparum luciferase reporter growth, 96 h. Potency, µM (highest dose often 28.7 µM), without a hit: top-dose activity change, negative = inhibition, actives largely listed as inhibitors. hit rate 6.9% among 320,000. AID 504834; also: potency is read from the fitted curve at half-maximal effect; % is scaled to controls: 0 for no effect and ±100 for the full control effect
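Compounds incubated with erythrocytes infected by luciferase-expressing P. falciparum (2% hematocrit, 0.05% parasitemia final) for 96 hours, 37 C in 5% CO2. Growth inhibition scored as decreased luciferase luminescence.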
* hit, by the source's call; i = inactive; ? = inconclusive; . = no result given; + = active, no number; [ ] = remark or other dose. In the library only some 21% were active in any assay of this set; here they are far more common. Unless noted, calls follow the shape of the dose curve; as a rule, active = well fitted inhibition curve with a large enough effect; inconclusive = small, poorly fitted or top-dose-only effect, or another doubt; inactive = no such curve, though single readings can be large or run the other way.

SMILES | Cycloheximide cs | Pf growth 48h | Shiga inhibitor | Pf growth 96h
Cc1snc2sc(C(=O)c3ccc(Br)cc3)c(N)c12 | 27* | . | 28 | 263%
O=S1(=O)CCO[C@H]2Cc3ccccc3[C@H]2N1Cc1ccc(F)cc1 | 1 | 13% | -10 | 58%
Cc1ccc(C2CC(c3cccs3)=NN2C(=O)CSC2=NN3CCCC(=O)N=C3S2)cc1 (stereo not drawn) | 0 | 9.3µM* | 17 | 1µM*
Cc1c(N=C2C=CC(=O)c3ccccc32)c(=O)n(-c2ccccc2)n1C | -1 | ? | -10 | 15µM*
CCC(=O)c1c(NCCc2ccccc2)cc(C)oc1=O | -1 | -7% | -7 | ?
Cc1nn(CC(=O)NCCCN2CCCCC2)c(=O)c2cc(-c3ccccc3)nn12 | -2 | 17% | -7 | 4.1µM*
CCN(CC)c1ccc(/C=N/NC(=S)NCc2ccc(OC)cc2)cc1 | 1 | ? | -14 | ?
FC(F)(F)c1cc(CCN2C(=S)NC[C@@H]2Cc2ccccc2)cc(C(F)(F)F)c1 | -2 | ? | -10 | ?
O=C(COC(=O)/C=C/c1ccccc1)Nc1ccccc1Br | 10 | 13% | -9 | 0%
COc1cccc(N(CC(=O)NC(C)(C)C)C(=O)C2CSC(=O)C2)c1 (stereo not drawn) | 7 | -1% | 11 | -8%
Cc1cc([N+](=O)[O-])cc(C)c1OCC(=O)N/N=C/c1ccc(OC(=O)c2ccccc2)cc1 | -2 | ? | -8 | 2.1µM*
COc1ccccc1C(=O)Nc1ccc(N2CCCCC2)cc1 | 45* | . | 65* | 109%
CCC1(C)Cc2nc3sc(C(=O)O)c(N)c3cc2CO1 (stereo not drawn) | 5 | 0% | -16 | ?
Cc1cc(C(=O)CS(=O)(=O)c2ccccc2)cc(C)c1O | 19* | 50% | 44* | 70%
COc1cccc(-c2nnc3sc(-c4ccccc4)nn23)c1 | -4 | ? | 23 | 3.3µM*
CC(=O)N=c1sccn1CC(O)c1ccc(Br)cc1 (stereo not drawn) | 3 | ? | -10 | 40%
CCCCNC(=O)C1CCC(CNS(=O)(=O)c2cccc3nsnc23)CC1 (stereo not drawn) | -3 | -11% | -2 | -1%
COc1cc(/C=C/C(=O)O)ccc1OS(=O)(=O)c1c(C)c(C)cc(C)c1C | . | 10µM* | . | -71%
Cc1cc(C(=O)N/N=C/c2c[nH]c3ccccc23)c(C)o1 | 27* | 54% | 26 | 3%
Cc1ccc(S(=O)(=O)N2CCN(S(=O)(=O)N3CCCCCC3)CC2)cc1 | 0 | 39% | 0 | ?
O=C(OCC(=O)N1CCc2ccccc21)c1cccnc1Cl | 35* | 96% | 69* | 94%
C=CCNc1oc(COc2ccc(C)cc2)nc1C#N | 25* | . | 136* | 6.6µM*
C/C(=N/NC(=O)C1CCCN1C(=O)c1ccc([N+](=O)[O-])cc1)c1ccc(Br)cc1 (stereo not drawn) | -1 | ? | -2 | 4%
c1ccc(C2CCCN(Cc3nc(CC4CC4)no3)CC2)cc1 (stereo not drawn) | 16* | ? | 53* | 27%
C=CCn1c(C)cc(C(=O)COC(=O)c2ccc3c(c2)NC(=O)CS3)c1C | 18* | 29% | 39* | -8%
SMILES | Cycloheximide cs | Pf growth 48h | Shiga inhibitor | Pf growth 96h
COc1cc(-c2nc3ccccn3c2N)ccc1O | -2 | 1% | -2 | 1.7µM*
CCCS(=O)(=O)c1c(S(=O)(=O)CCC)c2ccc(C(N)=O)cn2c1C(=O)c1ccc(OC)cc1 | -4 | ? | 12 | 12%
CC1(C)Cc2c(C#N)c(NCCCO)nc(-c3ccccc3)c2CO1 | 0 | . | -1 | ?
COc1ccc(S(=O)(=O)Nc2nc3ccccc3nc2Nc2ccc3c(c2)OCO3)cc1 | -1 | 5% | -16 | 21%
COc1ccc(C(=O)NCc2nnc(SCC(=O)N3CCCc4ccccc43)o2)cc1OC | 4 | ? | 15 | -9%
CC1=C(C(=O)Nc2ccccn2)C(c2ccccc2)n2ncnc2N1 (stereo not drawn) | 15* | 62% | 11 | 4%
Cc1cc(C(=O)N/N=C/c2cc(Br)cc(Br)c2OC(=O)c2ccccc2)n[nH]1 | -5 | ? | -7 | 21%
CC(C)Cc1nn2c(=O)cc(CSCC(=O)Nc3ccccc3F)nc2s1 | -3 | 9% | 12 | -19%
CC(C)(C)NC(=O)CSc1nnc(-c2c[nH]c3ccccc23)o1 | 28* | ? | 65* | ?
C/C(=N\NC(=O)C(=O)Nc1cccc(C(F)(F)F)c1)c1ccc(Cl)s1 | -2 | 20% | -4 | 35%
Cc1ccc(NC(=S)NCc2ccc(Cl)cc2)c(C)c1 | 9 | 10µM* | 9 | ?
CCCC(C)NC(=O)CN1C(=O)c2cccc3cccc1c23 (stereo not drawn) | -2 | -20% | . | 66%
Cc1ccccc1CC(=O)NCC1CCCCC1 | 5 | -2% | 19 | 12µM*
COc1ccc(C(=O)NCC2OCCc3ccccc32)c(O)c1 (stereo not drawn) | 23* | ? | 47* | .
CCN(CC)CCn1c(N)nc2ccccc21 | -2 | -9% | 24 | -27%
FC(F)(F)c1ccccc1CN1CCN(Cc2ccccc2)CC1 | -5 | . | 12 | 35%
Fc1ccc(-c2nc3c(Cl)cc(C(F)(F)F)cn3c2Cl)cc1 | 32* | 73% | + | 63%
Cc1nn2c(-c3cccnc3)ccnc2c1-c1ccccc1 | 25* | 3% | 41* | -8%
O=C(CCCc1ccccc1)Nc1cccc(C(=O)O)c1 | 60* | 176% | 122* | ?
COc1ccc(-c2cc(C(=O)Nc3ccccc3SC)no2)cc1OC | -2 | 30% | -8 | 122%
Cc1ccc(N2CN=c3s/c(=C\c4ccccn4)c(=O)n3C2)cc1 | -1 | 21% | 40 | ?
Cc1ccc(OCC(O)CNC2CCCC2)c(C)c1 (stereo not drawn) | 2 | ? | 2 | 13µM*
COc1cccc(C(=O)NN/C(C)=C/C(=O)C(F)(F)C(F)(F)C(F)(F)F)c1 | 25* | 0% | 66* | 43%
CCCNS(=O)(=O)c1ccc(CCC(=O)Nc2ccc3c(c2)OCO3)cc1 | -2 | ? | 10 | 37%
CCCc1[nH]n(-c2ccc(F)cc2)c(=O)c1C=NCC1CCCO1 (stereo not drawn) | -1 | ? | 0 | -23%[5.75 µM]
SMILES | Cycloheximide cs | Pf growth 48h | Shiga inhibitor | Pf growth 96h
COc1cc(NC(=O)c2cc(-c3cccs3)on2)cc(OC)c1OC | 14 | 23% | 3 | 0%
COc1ccc(Cn2nnnc2CN(Cc2cc3ccc(C)cc3[nH]c2=O)C2CCCC2)cc1 | -3 | 9.3µM* | 20 | 4%[5.75 µM]
CCc1ccccc1NC(=O)CN(C1CCCCC1)S(C)(=O)=O | 18 | 15% | . | -27%
COC(=O)c1cc(NC(=O)CN(c2ccccc2OC)S(=O)(=O)c2ccccc2)ccc1Cl | -2 | 10µM* | 2 | 86%
CCCOc1cccc(C(=O)NC(=S)Nc2cccc(NC(=O)c3ccccc3Cl)c2)c1 | 4 | 2% | -13 | 2.9µM*
COC(=O)[C@]12OC[C@]34C([C@@H](O)[C@@H]1O)[C@]1(C)CC(=O)C(O)=C(C)[C@@H]1C[C@H]3OC(=O)[C@H](O)[C@@H]24 (stereo partly drawn) | -12 | 1µM* | -12 | 1µM*
Cc1ccc(NC(=O)/C(C#N)=C/c2ccccc2C(F)(F)F)cc1 | 27* | 0% | 63 | 7%

Screening data (PubChem BioAssay)
